# Assay results taken from article PMC7862700, “An all-to-all approach to the identification of sequence-specific readers for epigenetic DNA modifications on cytosine”.
# What was measured:
# Test in all cases: DAPPL (digital affinity profiling via proximity ligation, sequencing); 10 mM Tris-HCl pH 7.5, 50 mM NaCl, 1 mM DTT, 4% glycerol, room temperature, 30 min; GST-TFs on glutathione beads, 16-mer random dsDNA library, 0.1% formaldehyde crosslink after washing; high values mean tight binding
# [1] = biological target: T1, FLI1 (Homo sapiens, UniProt Q01543 1-452); settings: protein: recombinant; tags: N-terminal GST; dsDNA, one strand shown
# T1 sequence: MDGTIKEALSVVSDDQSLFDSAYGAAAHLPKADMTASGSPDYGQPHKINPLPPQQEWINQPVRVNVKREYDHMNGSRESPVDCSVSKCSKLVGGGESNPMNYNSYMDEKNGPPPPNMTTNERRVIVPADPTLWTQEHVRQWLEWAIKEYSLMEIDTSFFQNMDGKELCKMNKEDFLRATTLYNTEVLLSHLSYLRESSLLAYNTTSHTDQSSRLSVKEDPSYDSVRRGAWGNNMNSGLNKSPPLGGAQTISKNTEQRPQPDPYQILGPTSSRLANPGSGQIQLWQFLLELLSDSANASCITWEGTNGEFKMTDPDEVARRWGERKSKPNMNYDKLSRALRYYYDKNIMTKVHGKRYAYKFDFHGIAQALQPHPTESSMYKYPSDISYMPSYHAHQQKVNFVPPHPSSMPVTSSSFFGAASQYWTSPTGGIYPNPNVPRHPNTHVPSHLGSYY
# Procedure, shortened: (§1)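 GST fusions of human transcription factors were expressed in yeast and captured with glutathione beads. Once given DNA barcodes and pooled alongside a tag-only sample, they were incubated for 30 min at room temperature with 200 nmole of a random double-stranded 16-mer DNA library in Tris/NaCl/DTT/glycerol buffer, then washed, crosslinked (0.1% formaldehyde), proximity-ligated, PCR-amplified and sequenced on an Illumina NextSeq500. The binding signal of each hexamer is its read frequency for a factor divided by its frequency for the tag-only sample.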
# [2] = biological target: T2, ELK1 (Homo sapiens, UniProt P19419 1-428); settings: protein: recombinant; tags: N-terminal GST; dsDNA, one strand shown
# T2 sequence: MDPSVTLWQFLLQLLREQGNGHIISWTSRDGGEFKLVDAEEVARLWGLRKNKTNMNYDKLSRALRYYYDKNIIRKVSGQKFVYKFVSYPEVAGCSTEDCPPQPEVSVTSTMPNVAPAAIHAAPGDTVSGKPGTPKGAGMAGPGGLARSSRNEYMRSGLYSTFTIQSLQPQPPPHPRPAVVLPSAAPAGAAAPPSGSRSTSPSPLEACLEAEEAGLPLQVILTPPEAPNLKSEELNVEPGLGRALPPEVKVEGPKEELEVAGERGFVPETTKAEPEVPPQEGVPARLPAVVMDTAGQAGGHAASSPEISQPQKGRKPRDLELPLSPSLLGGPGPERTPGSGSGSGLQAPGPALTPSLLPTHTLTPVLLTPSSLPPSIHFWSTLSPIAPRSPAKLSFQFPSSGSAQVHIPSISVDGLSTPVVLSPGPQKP
# Procedure, shortened: as §1
# [3] = biological target: T3, GABPA (Homo sapiens, UniProt Q06546 1-454); settings: protein: recombinant; tags: N-terminal GST; dsDNA, one strand shown
# T3 sequence: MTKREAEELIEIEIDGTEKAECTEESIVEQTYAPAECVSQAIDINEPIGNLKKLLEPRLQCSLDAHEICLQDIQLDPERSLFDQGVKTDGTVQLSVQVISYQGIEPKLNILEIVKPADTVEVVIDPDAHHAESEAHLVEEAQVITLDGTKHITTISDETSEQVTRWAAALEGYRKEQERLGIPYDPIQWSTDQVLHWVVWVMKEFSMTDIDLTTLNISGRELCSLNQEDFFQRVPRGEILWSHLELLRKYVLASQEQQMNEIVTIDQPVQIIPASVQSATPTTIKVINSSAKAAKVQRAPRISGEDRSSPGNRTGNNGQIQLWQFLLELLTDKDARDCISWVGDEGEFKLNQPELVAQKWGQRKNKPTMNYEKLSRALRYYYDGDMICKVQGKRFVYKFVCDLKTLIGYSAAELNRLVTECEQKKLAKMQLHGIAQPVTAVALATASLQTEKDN
# Procedure, shortened: as §1
# [4] = biological target: T4, ERG (Homo sapiens, UniProt P11308 1-479); settings: protein: recombinant; tags: N-terminal GST; dsDNA, one strand shown
# T4 sequence: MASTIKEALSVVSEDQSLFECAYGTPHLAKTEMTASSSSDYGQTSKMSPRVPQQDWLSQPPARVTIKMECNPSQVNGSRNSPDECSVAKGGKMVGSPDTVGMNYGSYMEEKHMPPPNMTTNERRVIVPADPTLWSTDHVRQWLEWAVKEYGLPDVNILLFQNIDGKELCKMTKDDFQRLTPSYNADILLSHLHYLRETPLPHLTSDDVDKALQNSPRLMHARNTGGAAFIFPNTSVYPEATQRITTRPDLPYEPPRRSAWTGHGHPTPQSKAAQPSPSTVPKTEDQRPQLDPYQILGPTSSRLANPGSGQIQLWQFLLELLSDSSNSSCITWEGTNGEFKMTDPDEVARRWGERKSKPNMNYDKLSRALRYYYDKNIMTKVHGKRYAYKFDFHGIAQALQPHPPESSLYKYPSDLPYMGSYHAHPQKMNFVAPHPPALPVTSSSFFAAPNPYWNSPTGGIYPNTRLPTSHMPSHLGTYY
# Procedure, shortened: as §1
# [5] = biological target: ELF1 (Homo sapiens, UniProt P32519 1-619); settings: protein: recombinant; tags: N-terminal GST; dsDNA, one strand shown
# ELF1, sequence (P32519 whole entry): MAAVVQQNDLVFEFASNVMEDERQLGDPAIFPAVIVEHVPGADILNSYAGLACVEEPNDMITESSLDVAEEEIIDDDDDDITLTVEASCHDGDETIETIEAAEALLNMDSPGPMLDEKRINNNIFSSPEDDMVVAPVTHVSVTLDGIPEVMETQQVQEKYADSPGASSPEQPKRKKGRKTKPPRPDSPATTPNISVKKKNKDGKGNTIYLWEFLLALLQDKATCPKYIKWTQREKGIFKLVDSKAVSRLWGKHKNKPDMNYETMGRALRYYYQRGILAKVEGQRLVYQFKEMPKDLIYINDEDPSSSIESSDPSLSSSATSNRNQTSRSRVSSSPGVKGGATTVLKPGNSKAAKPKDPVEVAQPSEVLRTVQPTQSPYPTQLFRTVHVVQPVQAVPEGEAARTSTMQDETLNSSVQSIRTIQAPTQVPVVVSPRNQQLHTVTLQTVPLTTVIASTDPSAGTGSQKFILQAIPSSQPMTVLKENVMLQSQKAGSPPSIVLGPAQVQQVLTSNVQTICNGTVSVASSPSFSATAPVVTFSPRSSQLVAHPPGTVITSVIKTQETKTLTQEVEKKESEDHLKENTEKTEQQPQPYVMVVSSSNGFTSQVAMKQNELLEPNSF
# Procedure, shortened: as §1
# [6] = biological target: T5, EHF (Homo sapiens, UniProt Q9NZC4 1-300); settings: protein: recombinant; tags: N-terminal GST; dsDNA, one strand shown
# T5 sequence: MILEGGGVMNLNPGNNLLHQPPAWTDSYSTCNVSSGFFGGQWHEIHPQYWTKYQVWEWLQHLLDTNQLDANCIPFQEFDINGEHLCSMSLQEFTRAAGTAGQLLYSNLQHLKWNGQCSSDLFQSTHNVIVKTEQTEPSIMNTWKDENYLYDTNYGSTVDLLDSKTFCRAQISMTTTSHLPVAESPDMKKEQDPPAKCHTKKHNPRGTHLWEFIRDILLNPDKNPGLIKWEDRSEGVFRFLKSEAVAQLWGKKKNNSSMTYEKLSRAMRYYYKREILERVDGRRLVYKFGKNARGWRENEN
# Procedure, shortened: as §1
# [7] = biological target: SPI1 (Homo sapiens, UniProt P17947 1-270); settings: protein: recombinant; tags: N-terminal GST; dsDNA, one strand shown
# Procedure, shortened: as §1
# [8] = biological target: SPIB (Homo sapiens, UniProt Q01892 1-262); settings: protein: recombinant; tags: N-terminal GST; dsDNA, one strand shown
# SPIB, sequence (Q01892 whole entry): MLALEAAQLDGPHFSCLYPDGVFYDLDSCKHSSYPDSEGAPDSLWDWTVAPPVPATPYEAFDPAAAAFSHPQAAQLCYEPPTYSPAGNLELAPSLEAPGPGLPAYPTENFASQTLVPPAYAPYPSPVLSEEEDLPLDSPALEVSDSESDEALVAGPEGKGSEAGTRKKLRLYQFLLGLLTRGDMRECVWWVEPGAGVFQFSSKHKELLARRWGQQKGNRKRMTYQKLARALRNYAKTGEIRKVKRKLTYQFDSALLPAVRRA
# Procedure, shortened: as §1
# [9] = biological target: T6, ELK3 (Homo sapiens, UniProt P41970 1-407); settings: protein: recombinant; tags: N-terminal GST; dsDNA, one strand shown
# T6 sequence: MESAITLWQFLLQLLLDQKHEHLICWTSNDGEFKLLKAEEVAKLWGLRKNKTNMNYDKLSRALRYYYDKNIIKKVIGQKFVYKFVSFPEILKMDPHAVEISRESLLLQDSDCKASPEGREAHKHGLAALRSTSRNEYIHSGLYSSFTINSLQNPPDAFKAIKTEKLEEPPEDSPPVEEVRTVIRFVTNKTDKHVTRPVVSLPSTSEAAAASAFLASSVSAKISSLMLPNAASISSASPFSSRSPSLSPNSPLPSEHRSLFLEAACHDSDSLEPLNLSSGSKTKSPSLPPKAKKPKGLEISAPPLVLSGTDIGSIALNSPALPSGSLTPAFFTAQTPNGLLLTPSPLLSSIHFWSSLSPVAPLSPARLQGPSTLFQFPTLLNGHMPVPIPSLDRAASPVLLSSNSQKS
# Procedure, shortened: as §1
# [10] = biological target: T7, FEV (Homo sapiens, UniProt Q99581 1-238); settings: protein: recombinant; tags: N-terminal GST; dsDNA, one strand shown
# T7 sequence: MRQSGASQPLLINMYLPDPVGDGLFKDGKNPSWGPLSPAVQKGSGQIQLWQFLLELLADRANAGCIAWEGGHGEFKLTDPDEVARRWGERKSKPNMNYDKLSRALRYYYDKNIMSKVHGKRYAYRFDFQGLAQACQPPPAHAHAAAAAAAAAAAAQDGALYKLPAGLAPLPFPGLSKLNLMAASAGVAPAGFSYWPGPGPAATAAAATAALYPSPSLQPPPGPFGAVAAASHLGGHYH
# Procedure, shortened: as §1
# [11] = biological target: ETV5 (Homo sapiens, UniProt P41161 1-510); settings: protein: recombinant; tags: N-terminal GST; dsDNA, one strand shown
# ETV5, sequence (P41161 whole entry): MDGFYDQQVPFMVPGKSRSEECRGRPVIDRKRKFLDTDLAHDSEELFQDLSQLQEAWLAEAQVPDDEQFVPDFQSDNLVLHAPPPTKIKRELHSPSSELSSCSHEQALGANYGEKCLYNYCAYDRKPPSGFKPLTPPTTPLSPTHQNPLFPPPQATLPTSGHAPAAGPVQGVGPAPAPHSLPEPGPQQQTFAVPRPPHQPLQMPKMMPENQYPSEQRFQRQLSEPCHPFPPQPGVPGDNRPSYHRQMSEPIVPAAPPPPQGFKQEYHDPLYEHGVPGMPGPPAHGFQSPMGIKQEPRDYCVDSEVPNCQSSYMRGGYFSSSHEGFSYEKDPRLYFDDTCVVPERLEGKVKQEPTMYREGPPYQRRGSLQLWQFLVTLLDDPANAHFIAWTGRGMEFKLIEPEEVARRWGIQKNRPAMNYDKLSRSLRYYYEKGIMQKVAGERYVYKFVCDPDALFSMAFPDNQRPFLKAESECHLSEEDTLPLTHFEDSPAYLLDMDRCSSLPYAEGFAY
# Procedure, shortened: as §1
# [12] = biological target: HSF1 (Homo sapiens, UniProt Q00613 1-529); settings: protein: recombinant; tags: N-terminal GST; chain copies: 3; dsDNA, one strand shown
# HSF1, sequence (Q00613 whole entry): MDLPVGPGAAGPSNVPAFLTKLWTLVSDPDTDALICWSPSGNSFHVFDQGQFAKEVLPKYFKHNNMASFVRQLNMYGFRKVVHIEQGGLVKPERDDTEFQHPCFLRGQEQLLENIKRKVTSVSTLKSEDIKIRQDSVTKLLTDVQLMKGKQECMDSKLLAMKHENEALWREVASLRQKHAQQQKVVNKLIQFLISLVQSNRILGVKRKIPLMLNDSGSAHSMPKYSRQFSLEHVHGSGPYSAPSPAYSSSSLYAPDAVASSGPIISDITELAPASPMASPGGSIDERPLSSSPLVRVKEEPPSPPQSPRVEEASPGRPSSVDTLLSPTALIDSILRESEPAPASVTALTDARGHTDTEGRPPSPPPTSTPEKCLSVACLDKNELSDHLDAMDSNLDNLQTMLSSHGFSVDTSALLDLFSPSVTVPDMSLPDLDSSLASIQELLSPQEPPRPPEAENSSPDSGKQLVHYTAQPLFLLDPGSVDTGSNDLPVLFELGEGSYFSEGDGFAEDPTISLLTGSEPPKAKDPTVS
# Procedure, shortened: as §1
# [13] = biological target: T8, SPIC (Homo sapiens, UniProt Q8N5J4 1-248); settings: protein: recombinant; tags: N-terminal GST; dsDNA, one strand shown
# T8 sequence: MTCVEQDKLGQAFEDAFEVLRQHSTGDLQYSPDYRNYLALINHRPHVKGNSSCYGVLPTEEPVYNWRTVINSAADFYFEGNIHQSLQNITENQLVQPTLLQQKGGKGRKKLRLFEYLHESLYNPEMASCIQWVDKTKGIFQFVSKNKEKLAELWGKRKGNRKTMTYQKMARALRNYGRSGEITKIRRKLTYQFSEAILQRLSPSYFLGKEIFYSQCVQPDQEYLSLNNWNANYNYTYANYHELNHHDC
# Procedure, shortened: as §1
# [14] = biological target: ELF4 (Homo sapiens, UniProt Q99607 1-663); settings: protein: recombinant; tags: N-terminal GST; dsDNA, one strand shown
# ELF4, sequence (Q99607 whole entry): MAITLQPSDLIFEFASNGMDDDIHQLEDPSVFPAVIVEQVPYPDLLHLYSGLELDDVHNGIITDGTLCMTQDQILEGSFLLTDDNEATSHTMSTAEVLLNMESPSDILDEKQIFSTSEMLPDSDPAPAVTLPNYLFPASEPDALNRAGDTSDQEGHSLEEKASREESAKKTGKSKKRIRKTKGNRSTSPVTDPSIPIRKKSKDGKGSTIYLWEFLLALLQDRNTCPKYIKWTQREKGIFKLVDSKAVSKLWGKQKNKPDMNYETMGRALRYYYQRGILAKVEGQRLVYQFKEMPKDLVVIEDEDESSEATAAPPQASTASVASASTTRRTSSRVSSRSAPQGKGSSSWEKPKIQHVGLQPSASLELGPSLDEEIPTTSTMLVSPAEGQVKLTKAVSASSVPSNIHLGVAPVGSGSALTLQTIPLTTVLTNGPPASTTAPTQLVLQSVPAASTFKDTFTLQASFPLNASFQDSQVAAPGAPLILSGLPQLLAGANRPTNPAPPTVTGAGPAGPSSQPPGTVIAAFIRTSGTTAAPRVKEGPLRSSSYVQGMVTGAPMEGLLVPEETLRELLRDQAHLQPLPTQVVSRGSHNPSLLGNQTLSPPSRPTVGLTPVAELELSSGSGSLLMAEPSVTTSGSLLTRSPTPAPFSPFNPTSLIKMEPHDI
# Procedure, shortened: as §1
# [15] = biological target: T9, ELK4 (Homo sapiens, UniProt P28324-2 1-405); settings: protein: recombinant; tags: N-terminal GST; dsDNA, one strand shown
# T9 sequence: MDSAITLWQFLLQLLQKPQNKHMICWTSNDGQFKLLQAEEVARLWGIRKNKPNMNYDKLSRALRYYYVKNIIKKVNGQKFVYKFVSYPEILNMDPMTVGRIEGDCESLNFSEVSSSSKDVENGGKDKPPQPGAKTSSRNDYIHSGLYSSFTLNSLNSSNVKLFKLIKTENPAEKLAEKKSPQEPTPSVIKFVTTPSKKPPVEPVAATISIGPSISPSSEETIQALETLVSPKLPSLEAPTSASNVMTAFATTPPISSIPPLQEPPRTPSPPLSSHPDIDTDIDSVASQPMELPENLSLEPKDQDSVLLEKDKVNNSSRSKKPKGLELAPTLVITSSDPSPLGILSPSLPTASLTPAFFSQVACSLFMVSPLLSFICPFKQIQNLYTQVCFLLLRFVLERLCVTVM
# Procedure, shortened: as §1
# [16] = biological target: T10, ETV2 (Homo sapiens, UniProt O00321 1-342); settings: protein: recombinant; tags: N-terminal GST; dsDNA, one strand shown
# T10 sequence: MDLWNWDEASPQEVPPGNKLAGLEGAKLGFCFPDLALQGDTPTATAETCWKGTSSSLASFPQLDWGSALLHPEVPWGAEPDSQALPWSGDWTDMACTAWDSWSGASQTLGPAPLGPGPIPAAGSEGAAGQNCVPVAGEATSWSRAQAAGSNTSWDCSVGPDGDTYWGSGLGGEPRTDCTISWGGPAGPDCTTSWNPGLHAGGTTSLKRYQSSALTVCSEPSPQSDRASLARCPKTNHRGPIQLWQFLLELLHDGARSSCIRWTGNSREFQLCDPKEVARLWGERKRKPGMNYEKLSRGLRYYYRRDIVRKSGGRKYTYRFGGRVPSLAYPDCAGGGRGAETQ
# Procedure, shortened: as §1
# [17] = biological target: T11, ELF3 (Homo sapiens, UniProt P78545 1-371); settings: protein: recombinant; tags: N-terminal GST; dsDNA, one strand shown
# T11 sequence: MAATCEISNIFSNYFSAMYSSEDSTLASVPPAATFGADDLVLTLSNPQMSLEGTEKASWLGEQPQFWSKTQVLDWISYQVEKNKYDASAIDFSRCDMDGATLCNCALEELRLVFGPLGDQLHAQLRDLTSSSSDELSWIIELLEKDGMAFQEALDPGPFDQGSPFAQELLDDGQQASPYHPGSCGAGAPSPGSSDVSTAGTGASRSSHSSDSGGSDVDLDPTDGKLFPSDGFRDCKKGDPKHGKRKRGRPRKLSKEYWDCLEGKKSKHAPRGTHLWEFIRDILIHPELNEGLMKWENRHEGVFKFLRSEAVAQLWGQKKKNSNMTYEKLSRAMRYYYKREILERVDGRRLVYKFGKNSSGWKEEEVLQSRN
# Procedure, shortened: as §1
# [18] = biological target: CRX (Homo sapiens, UniProt O43186 1-299); settings: protein: recombinant; tags: N-terminal GST; dsDNA, one strand shown
# CRX, sequence (O43186 whole entry): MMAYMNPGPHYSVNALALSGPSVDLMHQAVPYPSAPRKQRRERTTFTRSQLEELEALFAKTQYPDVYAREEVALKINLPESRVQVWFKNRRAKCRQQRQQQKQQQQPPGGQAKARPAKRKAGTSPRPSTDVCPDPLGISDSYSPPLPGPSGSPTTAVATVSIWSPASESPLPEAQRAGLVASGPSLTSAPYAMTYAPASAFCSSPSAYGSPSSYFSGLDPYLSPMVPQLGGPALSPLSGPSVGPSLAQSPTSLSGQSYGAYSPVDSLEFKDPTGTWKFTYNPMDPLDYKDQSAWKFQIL
# Procedure, shortened: as §1
# [19] = biological target: ETV1 (Homo sapiens, UniProt P50549 1-477); settings: protein: recombinant; tags: N-terminal GST; dsDNA, one strand shown
# ETV1, sequence (P50549 whole entry): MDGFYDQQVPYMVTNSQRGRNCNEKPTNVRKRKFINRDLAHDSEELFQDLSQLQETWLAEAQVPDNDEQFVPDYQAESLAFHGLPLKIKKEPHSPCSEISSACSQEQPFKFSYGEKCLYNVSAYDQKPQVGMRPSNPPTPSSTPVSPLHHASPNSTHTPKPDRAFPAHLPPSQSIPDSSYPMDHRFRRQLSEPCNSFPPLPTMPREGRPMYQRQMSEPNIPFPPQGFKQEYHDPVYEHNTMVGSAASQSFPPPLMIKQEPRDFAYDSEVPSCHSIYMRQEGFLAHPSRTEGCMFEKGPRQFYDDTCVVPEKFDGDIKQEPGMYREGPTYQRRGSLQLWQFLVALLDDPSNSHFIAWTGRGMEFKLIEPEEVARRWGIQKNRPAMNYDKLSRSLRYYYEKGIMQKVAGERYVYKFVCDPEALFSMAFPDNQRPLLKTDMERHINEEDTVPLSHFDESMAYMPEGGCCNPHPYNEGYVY
# Procedure, shortened: as §1
sequence,measurement,setting,value
TTTAAT,binding signal,[1],"1.4 fold enrichment (6-mer frequency, TF over GST control)"
same,binding signal,[2],"1.28 fold enrichment (6-mer frequency, TF over GST control)"
same,binding signal,[3],"1.29 fold enrichment (6-mer frequency, TF over GST control)"
same,binding signal,[4],"1.27 fold enrichment (6-mer frequency, TF over GST control)"
same,binding signal,[5],"1.29 fold enrichment (6-mer frequency, TF over GST control)"
same,binding signal,[6],"1.35 fold enrichment (6-mer frequency, TF over GST control)"
same,binding signal,[7],"1.23 fold enrichment (6-mer frequency, TF over GST control)"
same,binding signal,[8],"1.35 fold enrichment (6-mer frequency, TF over GST control)"
same,binding signal,[9],"1.36 fold enrichment (6-mer frequency, TF over GST control)"
same,binding signal,[10],"1.26 fold enrichment (6-mer frequency, TF over GST control)"
same,binding signal,[11],"1.32 fold enrichment (6-mer frequency, TF over GST control)"
same,binding signal,[12],"2.06 fold enrichment (6-mer frequency, TF over GST control)"
same,binding signal,[13],"1.25 fold enrichment (6-mer frequency, TF over GST control)"
same,binding signal,[14],"1.32 fold enrichment (6-mer frequency, TF over GST control)"
same,binding signal,[15],"1.35 fold enrichment (6-mer frequency, TF over GST control)"
same,binding signal,[16],"1.06 fold enrichment (6-mer frequency, TF over GST control)"
same,binding signal,[17],"1.3 fold enrichment (6-mer frequency, TF over GST control)"
same,binding signal,[18],"3.28 fold enrichment (6-mer frequency, TF over GST control)"
same,binding signal,[19],"1.34 fold enrichment (6-mer frequency, TF over GST control)"
